Laboratory results reported in article PMC7862700, “An all-to-all approach to the identification of sequence-specific readers for epigenetic DNA modifications on cytosine”.

Key:
Experiment in all cases: DAPPL (digital affinity profiling via proximity ligation, sequencing); 10 mM Tris-HCl pH 7.5, 50 mM NaCl, 1 mM DTT, 4% glycerol, room temperature, 30 min; GST-TFs on glutathione beads, 16-mer random dsDNA library, 0.1% formaldehyde crosslink after washing; high values mean tight binding
FEV = biological target: T1, FEV (Homo sapiens, UniProt Q99581 1-238); conditions: protein: recombinant; tags: N-terminal GST; dsDNA, one strand shown
T1 sequence: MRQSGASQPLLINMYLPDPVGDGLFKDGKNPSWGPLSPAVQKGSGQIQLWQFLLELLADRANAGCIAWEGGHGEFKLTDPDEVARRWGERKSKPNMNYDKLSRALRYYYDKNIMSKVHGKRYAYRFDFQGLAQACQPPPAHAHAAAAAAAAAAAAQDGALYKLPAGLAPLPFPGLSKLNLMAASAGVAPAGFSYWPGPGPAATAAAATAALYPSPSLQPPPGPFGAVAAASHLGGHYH
In short: (§1)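 In yeast, human transcription factors were expressed with a GST fusion, then pulled down on glutathione beads and given DNA barcodes. Pooled with a tag-only sample, they were exposed to 200 nmole of a 16-mer random double-stranded DNA library (Tris/NaCl/DTT/glycerol buffer, room temperature, 30 min), washed, crosslinked with 0.1% formaldehyde, proximity-ligated using BsaI/T4 ligase for 1 h at 37 °C, PCR-amplified and read on an Illumina NextSeq500. Each hexamer's frequency of reads for a factor, divided by the matching frequency for the tag-only sample, gives the binding signal.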

ETV5 = ETV5 (Homo sapiens, UniProt P41161 1-510); conditions: protein: recombinant; tags: N-terminal GST; dsDNA, one strand shown
Sequence of ETV5 (P41161 whole entry): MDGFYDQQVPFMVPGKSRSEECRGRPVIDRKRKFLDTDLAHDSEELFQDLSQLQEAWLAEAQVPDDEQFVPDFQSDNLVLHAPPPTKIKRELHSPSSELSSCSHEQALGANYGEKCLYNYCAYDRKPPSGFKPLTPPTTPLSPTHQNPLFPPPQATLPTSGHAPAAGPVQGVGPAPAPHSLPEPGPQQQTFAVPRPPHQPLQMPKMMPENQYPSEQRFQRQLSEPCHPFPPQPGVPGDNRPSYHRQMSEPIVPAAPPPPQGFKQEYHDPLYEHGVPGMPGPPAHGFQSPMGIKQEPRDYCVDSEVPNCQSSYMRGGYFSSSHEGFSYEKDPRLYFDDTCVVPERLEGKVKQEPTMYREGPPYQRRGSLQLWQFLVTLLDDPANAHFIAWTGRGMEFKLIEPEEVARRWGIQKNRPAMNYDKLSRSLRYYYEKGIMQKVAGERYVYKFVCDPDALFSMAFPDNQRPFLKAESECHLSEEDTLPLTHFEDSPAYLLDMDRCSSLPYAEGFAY
In short: as §1

HSF1 = HSF1 (Homo sapiens, UniProt Q00613 1-529); conditions: protein: recombinant; tags: N-terminal GST; chain copies: 3; dsDNA, one strand shown
Sequence of HSF1 (Q00613 whole entry): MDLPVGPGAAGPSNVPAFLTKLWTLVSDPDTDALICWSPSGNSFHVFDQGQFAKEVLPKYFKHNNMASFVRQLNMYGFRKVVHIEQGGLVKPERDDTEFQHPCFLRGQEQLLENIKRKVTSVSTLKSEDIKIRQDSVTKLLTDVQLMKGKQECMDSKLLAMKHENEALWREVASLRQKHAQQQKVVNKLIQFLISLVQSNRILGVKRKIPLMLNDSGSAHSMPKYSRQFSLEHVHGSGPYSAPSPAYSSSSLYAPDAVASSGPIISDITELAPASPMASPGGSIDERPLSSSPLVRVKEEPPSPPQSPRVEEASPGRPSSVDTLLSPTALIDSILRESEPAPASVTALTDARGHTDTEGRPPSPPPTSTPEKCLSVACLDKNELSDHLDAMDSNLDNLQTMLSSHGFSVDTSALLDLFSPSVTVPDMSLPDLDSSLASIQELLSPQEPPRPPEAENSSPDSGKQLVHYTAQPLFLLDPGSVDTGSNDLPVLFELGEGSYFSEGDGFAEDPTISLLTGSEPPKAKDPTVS
In short: as §1

SPIC = biological target: T2, SPIC (Homo sapiens, UniProt Q8N5J4 1-248); conditions: protein: recombinant; tags: N-terminal GST; dsDNA, one strand shown
T2 sequence: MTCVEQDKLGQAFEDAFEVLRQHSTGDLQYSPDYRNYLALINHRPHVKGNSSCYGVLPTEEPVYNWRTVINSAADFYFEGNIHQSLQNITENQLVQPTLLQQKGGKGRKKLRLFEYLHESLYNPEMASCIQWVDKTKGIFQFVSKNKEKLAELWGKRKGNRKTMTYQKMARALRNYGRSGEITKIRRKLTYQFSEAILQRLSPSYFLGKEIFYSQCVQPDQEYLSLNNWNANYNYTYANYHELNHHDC
In short: as §1

ELF4 = ELF4 (Homo sapiens, UniProt Q99607 1-663); conditions: protein: recombinant; tags: N-terminal GST; dsDNA, one strand shown
Sequence of ELF4 (Q99607 whole entry): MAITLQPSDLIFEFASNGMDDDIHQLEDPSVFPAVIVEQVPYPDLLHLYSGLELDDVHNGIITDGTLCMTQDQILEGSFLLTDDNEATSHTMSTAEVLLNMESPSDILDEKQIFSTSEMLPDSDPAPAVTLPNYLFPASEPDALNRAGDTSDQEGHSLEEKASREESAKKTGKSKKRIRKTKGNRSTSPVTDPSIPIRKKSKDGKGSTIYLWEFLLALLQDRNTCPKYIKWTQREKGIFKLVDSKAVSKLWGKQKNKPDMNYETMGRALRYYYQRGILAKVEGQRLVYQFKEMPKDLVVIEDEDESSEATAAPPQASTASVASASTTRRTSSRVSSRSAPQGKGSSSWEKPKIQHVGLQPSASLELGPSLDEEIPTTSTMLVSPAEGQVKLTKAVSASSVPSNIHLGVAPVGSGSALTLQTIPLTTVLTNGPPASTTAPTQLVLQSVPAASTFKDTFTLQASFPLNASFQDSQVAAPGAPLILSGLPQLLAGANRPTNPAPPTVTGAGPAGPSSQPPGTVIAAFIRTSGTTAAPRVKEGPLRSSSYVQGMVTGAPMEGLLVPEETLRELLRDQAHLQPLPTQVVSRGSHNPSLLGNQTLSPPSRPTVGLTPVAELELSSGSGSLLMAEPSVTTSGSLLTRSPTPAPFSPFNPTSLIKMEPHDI
In short: as §1

ELK4 = biological target: T3, ELK4 (Homo sapiens, UniProt P28324-2 1-405); conditions: protein: recombinant; tags: N-terminal GST; dsDNA, one strand shown
T3 sequence: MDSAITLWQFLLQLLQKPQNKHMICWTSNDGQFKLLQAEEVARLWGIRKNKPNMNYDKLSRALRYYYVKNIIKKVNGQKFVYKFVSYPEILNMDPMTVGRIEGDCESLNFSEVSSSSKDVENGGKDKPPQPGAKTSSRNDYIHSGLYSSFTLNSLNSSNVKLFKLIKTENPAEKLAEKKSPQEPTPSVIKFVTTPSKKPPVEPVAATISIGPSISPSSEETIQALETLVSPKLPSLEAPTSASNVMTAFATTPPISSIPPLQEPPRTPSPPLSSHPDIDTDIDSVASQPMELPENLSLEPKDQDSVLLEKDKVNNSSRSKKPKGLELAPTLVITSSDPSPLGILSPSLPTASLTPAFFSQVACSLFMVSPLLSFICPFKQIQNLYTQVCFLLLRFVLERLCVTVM
In short: as §1

ETV2 = biological target: T4, ETV2 (Homo sapiens, UniProt O00321 1-342); conditions: protein: recombinant; tags: N-terminal GST; dsDNA, one strand shown
T4 sequence: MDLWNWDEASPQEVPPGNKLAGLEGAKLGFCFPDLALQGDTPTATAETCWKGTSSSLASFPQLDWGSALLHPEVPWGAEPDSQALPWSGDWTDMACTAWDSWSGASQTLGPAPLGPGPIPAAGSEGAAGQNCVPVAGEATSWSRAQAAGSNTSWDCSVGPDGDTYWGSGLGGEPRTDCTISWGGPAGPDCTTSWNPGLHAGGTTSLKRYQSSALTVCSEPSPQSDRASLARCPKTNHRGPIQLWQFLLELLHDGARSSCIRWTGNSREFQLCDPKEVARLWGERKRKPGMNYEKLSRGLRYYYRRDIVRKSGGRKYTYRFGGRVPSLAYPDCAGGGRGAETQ
In short: as §1

ELF3 = biological target: T5, ELF3 (Homo sapiens, UniProt P78545 1-371); conditions: protein: recombinant; tags: N-terminal GST; dsDNA, one strand shown
T5 sequence: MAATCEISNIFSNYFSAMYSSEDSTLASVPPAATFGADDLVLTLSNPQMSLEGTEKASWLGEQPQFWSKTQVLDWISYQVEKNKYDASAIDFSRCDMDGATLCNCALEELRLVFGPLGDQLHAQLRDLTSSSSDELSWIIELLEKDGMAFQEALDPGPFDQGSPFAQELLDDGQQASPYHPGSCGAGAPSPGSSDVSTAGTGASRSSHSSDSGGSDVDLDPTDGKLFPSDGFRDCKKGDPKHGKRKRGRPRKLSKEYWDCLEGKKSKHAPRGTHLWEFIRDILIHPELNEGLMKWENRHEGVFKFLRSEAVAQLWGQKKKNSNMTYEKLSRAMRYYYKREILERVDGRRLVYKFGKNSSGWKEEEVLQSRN
In short: as §1

CRX = CRX (Homo sapiens, UniProt O43186 1-299); conditions: protein: recombinant; tags: N-terminal GST; dsDNA, one strand shown
Sequence of CRX (O43186 whole entry): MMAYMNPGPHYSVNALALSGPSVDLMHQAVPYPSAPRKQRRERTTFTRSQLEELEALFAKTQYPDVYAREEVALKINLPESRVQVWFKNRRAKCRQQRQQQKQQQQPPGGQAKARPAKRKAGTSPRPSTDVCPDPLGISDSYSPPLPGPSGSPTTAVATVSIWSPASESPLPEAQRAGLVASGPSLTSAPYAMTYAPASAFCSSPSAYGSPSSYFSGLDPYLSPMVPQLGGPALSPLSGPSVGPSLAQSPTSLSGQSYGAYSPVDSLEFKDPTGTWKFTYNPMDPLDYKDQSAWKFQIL
In short: as §1

ETV1 = ETV1 (Homo sapiens, UniProt P50549 1-477); conditions: protein: recombinant; tags: N-terminal GST; dsDNA, one strand shown
Sequence of ETV1 (P50549 whole entry): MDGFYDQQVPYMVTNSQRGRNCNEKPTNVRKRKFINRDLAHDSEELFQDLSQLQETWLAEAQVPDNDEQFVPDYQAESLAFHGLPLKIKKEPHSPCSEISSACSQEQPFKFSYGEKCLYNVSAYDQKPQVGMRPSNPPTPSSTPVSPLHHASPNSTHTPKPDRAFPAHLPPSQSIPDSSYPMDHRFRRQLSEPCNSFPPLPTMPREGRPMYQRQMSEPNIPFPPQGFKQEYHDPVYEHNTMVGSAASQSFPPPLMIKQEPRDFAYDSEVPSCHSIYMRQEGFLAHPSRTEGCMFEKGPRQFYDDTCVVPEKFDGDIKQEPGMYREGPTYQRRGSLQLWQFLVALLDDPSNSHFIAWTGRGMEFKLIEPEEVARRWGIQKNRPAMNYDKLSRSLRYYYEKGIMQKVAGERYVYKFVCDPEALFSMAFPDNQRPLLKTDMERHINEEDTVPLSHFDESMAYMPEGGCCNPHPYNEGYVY
In short: as §1

ERF = biological target: T6, ERF (Homo sapiens, UniProt P50548 1-548); conditions: protein: recombinant; tags: N-terminal GST; dsDNA, one strand shown
T6 sequence: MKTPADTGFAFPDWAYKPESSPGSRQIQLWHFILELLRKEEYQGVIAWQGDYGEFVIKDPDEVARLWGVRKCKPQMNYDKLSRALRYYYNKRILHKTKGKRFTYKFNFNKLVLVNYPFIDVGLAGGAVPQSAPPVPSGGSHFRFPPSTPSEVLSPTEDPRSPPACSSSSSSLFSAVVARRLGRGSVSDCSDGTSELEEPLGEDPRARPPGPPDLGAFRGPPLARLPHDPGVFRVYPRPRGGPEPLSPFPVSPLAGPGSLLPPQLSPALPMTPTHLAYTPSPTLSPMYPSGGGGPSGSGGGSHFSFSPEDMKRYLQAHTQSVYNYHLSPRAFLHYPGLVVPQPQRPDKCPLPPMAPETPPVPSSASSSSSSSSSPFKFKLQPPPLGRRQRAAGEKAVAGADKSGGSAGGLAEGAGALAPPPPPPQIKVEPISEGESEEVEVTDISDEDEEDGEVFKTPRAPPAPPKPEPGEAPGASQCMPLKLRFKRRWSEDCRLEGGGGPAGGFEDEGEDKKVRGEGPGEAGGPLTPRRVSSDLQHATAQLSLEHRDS
In short: as §1

ETV3L = biological target: T7, ETV3L (Homo sapiens, UniProt Q6ZN32 1-361); conditions: protein: recombinant; tags: N-terminal GST; dsDNA, one strand shown
T7 sequence: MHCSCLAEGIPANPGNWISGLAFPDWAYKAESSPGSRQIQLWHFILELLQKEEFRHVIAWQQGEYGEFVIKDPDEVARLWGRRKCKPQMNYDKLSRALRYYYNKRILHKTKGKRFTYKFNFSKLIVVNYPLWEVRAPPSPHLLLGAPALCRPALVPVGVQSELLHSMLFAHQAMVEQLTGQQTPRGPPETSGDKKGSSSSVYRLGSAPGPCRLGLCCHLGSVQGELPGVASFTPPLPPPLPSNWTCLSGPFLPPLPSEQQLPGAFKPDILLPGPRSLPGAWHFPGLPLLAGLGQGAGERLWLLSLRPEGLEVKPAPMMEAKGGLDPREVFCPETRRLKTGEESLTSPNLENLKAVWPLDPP
In short: as §1

ETS2 = biological target: T8, ETS2 (Homo sapiens, UniProt P15036 1-469); conditions: protein: recombinant; tags: N-terminal GST; dsDNA, one strand shown
T8 sequence: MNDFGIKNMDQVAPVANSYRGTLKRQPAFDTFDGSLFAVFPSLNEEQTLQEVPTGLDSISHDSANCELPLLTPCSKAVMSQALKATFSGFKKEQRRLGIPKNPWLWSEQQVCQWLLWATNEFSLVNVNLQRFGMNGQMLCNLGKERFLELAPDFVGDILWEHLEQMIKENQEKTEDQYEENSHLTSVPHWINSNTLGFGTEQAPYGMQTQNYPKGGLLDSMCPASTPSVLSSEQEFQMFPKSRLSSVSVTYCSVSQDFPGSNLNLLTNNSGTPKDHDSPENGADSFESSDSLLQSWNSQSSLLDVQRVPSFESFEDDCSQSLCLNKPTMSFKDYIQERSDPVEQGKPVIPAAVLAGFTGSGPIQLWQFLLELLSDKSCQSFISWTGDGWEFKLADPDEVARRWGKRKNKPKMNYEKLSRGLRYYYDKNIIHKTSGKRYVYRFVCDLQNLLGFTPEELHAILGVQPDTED
In short: as §1

SPDEF = biological target: T9, SPDEF (Homo sapiens, UniProt O95238 1-335); conditions: protein: recombinant; tags: N-terminal GST; dsDNA, one strand shown
T9 sequence: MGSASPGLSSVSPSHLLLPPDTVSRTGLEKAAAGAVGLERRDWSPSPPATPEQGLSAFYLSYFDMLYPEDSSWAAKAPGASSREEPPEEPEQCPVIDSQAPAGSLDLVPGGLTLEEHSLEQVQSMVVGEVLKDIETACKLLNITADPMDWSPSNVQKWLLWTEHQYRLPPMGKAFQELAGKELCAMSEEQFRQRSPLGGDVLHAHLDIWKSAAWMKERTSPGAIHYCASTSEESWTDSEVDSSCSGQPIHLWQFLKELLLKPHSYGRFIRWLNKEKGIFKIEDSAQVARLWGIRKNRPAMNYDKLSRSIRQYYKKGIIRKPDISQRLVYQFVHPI
In short: as §1

ETV7 = biological target: T10, ETV7 (Homo sapiens, UniProt Q9Y603 1-341); conditions: protein: recombinant; tags: N-terminal GST; dsDNA, one strand shown
T10 sequence: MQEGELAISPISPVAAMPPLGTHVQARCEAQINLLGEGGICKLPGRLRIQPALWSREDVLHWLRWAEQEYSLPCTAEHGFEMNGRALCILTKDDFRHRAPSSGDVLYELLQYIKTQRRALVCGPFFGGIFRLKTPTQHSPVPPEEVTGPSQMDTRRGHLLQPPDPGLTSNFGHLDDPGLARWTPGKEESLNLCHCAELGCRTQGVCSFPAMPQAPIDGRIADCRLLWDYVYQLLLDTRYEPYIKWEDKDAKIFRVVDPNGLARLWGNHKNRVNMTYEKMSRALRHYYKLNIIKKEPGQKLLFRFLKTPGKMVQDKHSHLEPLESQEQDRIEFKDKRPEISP
In short: as §1

ELF5 = biological target: T11, ELF5 (Homo sapiens, UniProt Q9UKW6-2 1-255); conditions: protein: recombinant; tags: N-terminal GST; dsDNA, one strand shown
T11 sequence: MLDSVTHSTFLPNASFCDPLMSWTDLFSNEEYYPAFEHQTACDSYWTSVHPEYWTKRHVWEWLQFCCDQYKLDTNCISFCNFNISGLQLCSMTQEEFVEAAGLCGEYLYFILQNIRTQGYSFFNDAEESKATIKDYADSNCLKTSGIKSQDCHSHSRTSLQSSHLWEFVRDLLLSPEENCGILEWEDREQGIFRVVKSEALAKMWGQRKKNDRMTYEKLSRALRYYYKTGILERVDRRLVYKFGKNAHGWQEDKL
In short: as §1

ETV3 = biological target: T12, ETV3 (Homo sapiens, UniProt P41162-2 1-143); conditions: protein: recombinant; tags: N-terminal GST; dsDNA, one strand shown
T12 sequence: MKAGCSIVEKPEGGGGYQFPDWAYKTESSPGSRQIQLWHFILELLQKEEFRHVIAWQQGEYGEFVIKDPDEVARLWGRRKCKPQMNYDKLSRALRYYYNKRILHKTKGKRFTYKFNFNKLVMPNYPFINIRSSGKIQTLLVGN
In short: as §1

ETV6 = ETV6 (Homo sapiens, UniProt P41212 1-452); conditions: protein: recombinant; tags: N-terminal GST; dsDNA, one strand shown
Sequence of ETV6 (P41212 whole entry): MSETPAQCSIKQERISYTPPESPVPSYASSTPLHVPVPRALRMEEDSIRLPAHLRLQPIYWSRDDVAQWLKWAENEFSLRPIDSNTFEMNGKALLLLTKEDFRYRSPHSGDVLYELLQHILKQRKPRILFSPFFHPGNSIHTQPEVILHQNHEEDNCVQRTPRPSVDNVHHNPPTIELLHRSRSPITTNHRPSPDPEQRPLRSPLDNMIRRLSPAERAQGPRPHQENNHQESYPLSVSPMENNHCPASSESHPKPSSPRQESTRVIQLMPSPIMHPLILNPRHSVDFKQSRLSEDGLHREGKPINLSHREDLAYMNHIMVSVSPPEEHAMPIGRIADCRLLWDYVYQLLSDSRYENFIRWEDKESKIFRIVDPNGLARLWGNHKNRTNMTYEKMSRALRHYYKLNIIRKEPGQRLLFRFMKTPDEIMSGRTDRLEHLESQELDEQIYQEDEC
In short: as §1

CCCATA
binding signal (FEV): 1.24 fold enrichment (6-mer frequency, TF over GST control) | binding signal (ETV5): 1.23 fold enrichment (6-mer frequency, TF over GST control) | binding signal (HSF1): 1.14 fold enrichment (6-mer frequency, TF over GST control) | binding signal (SPIC): 1.31 fold enrichment (6-mer frequency, TF over GST control) | binding signal (ELF4): 1.32 fold enrichment (6-mer frequency, TF over GST control) | binding signal (ELK4): 1.06 fold enrichment (6-mer frequency, TF over GST control) | binding signal (ETV2): 1.3 fold enrichment (6-mer frequency, TF over GST control) | binding signal (ELF3): 1.33 fold enrichment (6-mer frequency, TF over GST control) | binding signal (CRX): 1.24 fold enrichment (6-mer frequency, TF over GST control) | binding signal (ETV1): 1.24 fold enrichment (6-mer frequency, TF over GST control) | binding signal (ERF): 1.19 fold enrichment (6-mer frequency, TF over GST control) | binding signal (ETV3L): 1.34 fold enrichment (6-mer frequency, TF over GST control) | binding signal (ETS2): 1.29 fold enrichment (6-mer frequency, TF over GST control) | binding signal (SPDEF): 1.19 fold enrichment (6-mer frequency, TF over GST control) | binding signal (ETV7): 1.19 fold enrichment (6-mer frequency, TF over GST control) | binding signal (ELF5): 1.25 fold enrichment (6-mer frequency, TF over GST control) | binding signal (ETV3): 1.21 fold enrichment (6-mer frequency, TF over GST control) | binding signal (ETV6): 1.31 fold enrichment (6-mer frequency, TF over GST control)
